Assay [1] is described as follows: Her2 expression decrease, cell viability multiplex – SKBR3 breast tumor cells, AlphaScreen, ATP viability, primary screen (AID 461;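 active = Her2 level under about 52% in both replicate screens, with viability over 70% of control, limit read from the data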;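 as to Her2 level: lower value means less Her2 protein in the cells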;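 as to viability: percent of carrier control wells set as 100% viability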). As to conditions: SKBR3 Her2 protein level, 18-24 h, measured here: SKBR3 viability, ATP luminescence, at 10 µM. On the technique in general: Alpha assays give light when donor and acceptor beads are brought close together.
Assay [2] has as its target Receptor tyrosine-protein kinase erbB-2 (Homo sapiens) (UniProt P04626). Described as above. As to conditions: 18-24 h, at 10 µM, stronger effect = lower value.
Assay [3] is described as follows: reduced viability of SK-BR-3 breast cancer cells – cell-based, 24 h, human, pilot screen (AID 572;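 active = viability at or below 10% of carrier control in both of two separate runs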;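 also: compound exposure lasted between 18 and 24 h rather than exactly 24 h; 100% = carrier-treated control wells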). As to conditions: SK-BR-3 viability, CellTiter-Glo luminescence, at 10 µM, stronger effect = lower value.
Assay [4] is described as follows: HUVEC growth inhibition – cell-based, human, primary screen (AID 575;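 active = viability at or below 30% in both replicate assays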;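 also: 100% = median of untreated cell wells with 0.1% DMSO on each plate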). As to conditions: HUVEC proliferation, CellTiter-Glo luminescence, 72 h; at 10 µM; stronger effect = lower value. (In general: Cellular ATP, detected with luciferase, serves as a proxy for viable cell number.)
Assay [5] can be described thus: H69AR cell proliferation blockers – human, duplicate replicates, primary screen (AID 580;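 active = viability at or under a set limit in both replicates, limit being median viability minus 3 SD, cut at about 48% in these data, passing the limit was not always enough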;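 also: 100% = mean luminescence of untreated wells and 0% = no signal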). As to conditions: H69AR lung tumor cells viability, ATP luminescence, 72 h; at 10 µM; stronger effect = lower value.
Assay [6] can be described thus: MRP1 drug-resistance reversers in H69AR cells – cell-based, doxorubicin co-treatment, pilot screen (AID 601;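 active = viability loss from added drug above about 55%, and viability with drug at most 40%, in both replicates, limit read from the data, passing the limit was not always enough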). As to conditions: CellTiter-Glo, 72 h, at 10 µM; for differential viability (reversal): stronger effect = higher value.
Assay [7] is described as follows: yeast transport mutant growth inhibition pilot in 384-well plates, post-Golgi transport modulator project (AID 636; in the data active = inhibition above about 31%). As to conditions: absorbance 615 nm, about 18 h, stronger effect = higher value.
Assay [8] in a line: growth suppression of yeast trafficking mutant, preliminary HTS, modulators of trafficking downstream of Golgi apparatus project, 1536-format plate, OD 615 nm (AID 637; in the data active = inhibition above about 30%). As to conditions: yeast transport mutant growth, absorbance 615 nm, 18 h; stronger effect = higher value.
Assay [9] is described as follows: S. cerevisiae growth inhibition in permissive medium (OD615), pilot counter-assay for S. cerevisiae lifespan shortening project, permissive growth control (AID 705;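 active = growth inhibition above 25% in both replicates, a cutoff set 3 SD above the mean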). As to conditions: OD615, 24 h, at 10 µM, stronger effect = higher value.
The nature of assay [10]: S. cerevisiae growth inhibition in restrictive medium, OD615, pilot screen, restrictive growth control, yeast lifespan reduction project (AID 706;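 active = growth inhibition above a set limit, 3 SD over mean compound inhibition, in both replicates, cut at about 43% in these data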;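 also: modified DeaD lifespan yeast strain shifted to restrictive glucose medium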). As to conditions: OD615, 48 h, at 10 µM, stronger effect = higher value.
Assay [11] in a line: doxorubicin toxicity protection in MRP-1 cells – H69AR cells, CellTiter-Glo, duplicate, MRP-1 activator project, pilot screen (AID 807;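 active = viability increase at or above a cutoff of the median across tested compounds plus 3 SD, cut at about 8.5% in these data, passing the limit was not always enough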;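 also: compound pretreatment 18-22 h then 72 h combined with doxorubicin; 0% = doxorubicin alone and 100% = vehicle without doxorubicin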). As to conditions: H69AR viability with doxorubicin, CellTiter-Glo luminescence; at 10 µM; stronger effect = higher value.
Assay [12] in a line: viability of HCT116 without oncogenic beta-catenin – human colon tumor cells, pilot screen (AID 823;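 active = cell viability at or below a set limit in both duplicate runs, the limit being the all-compound median minus 4 SD, cut at about 23% in these data, passing the limit was not always enough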;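 also: 0% = wells killed by 20 µM Hyamine and 100% = untreated DMSO cell wells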). As to conditions: HCT116 beta-catenin knockout viability, CellTiter-Glo, 60 h; at 10 µM; stronger effect = lower value.
Assay [13] in a line: viability of PTEN-null HCT116 cells – cell-based, HCT116 clonal line, CellTiter-Glo, pilot screen (AID 824;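 active = viability at or below 27.92% in each of two runs, the all-compound median minus 4 SD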;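 also: 0% = 20 µM Hyamine control and 100% = vehicle cell control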). As to conditions: HCT116 PTEN-deleted viability, 60 h, at 10 µM, stronger effect = lower value.
Assay [14] can be described thus: RAM pathway blockade in budding yeast – dse1pr::URA3 reporter, 5-FOA selection, pilot screen (AID 869).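 Also: 0% = DMSO wells with no growth and 100% = 10 µM 1-NA-PP1 with full growth; RAM network block rescues cells from 5-FOA so hits raise OD615 growth.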 As to conditions: S. cerevisiae dse1pr::URA3 5-FOA growth, OD615, 2 d; at 10 µM; stronger effect = higher value; strain carries analog-sensitive mutant Cbk1 kinase.
A short description of assay [15]: RAM signaling pathway blockade in yeast – S. cerevisiae, Pdr1DBD-CYC8 efflux-inhibited sensitized strain, primary screen (AID 1298;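 active = RAM network inhibition above 8.4% in each of two replicates, 3 SD over the compound average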;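 also: 0% = DMSO untreated cells without growth and 100% = 10 µM 1-NA-PP1 full growth; higher means more yeast growth rescued from 5-FOA killing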). As to conditions: S. cerevisiae cbk1-as DSE1-URA3 strain, 5-FOA growth OD615, 2 d; at 50 µM; stronger effect = higher value.
Setting [16] is: H69AR cells + 2 uM doxorubicin, measured here: viability with 2 uM doxorubicin, stronger effect = lower value.
[17] abbreviates: H69AR cells, compound alone cytotoxicity.

Inconclusive results are not listed. The source made the active and inactive calls.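 The calls were made as follows, unless noted: active = inhibition over a set limit, the all-compound mean plus 3 SD, in both replicate runs; inconclusive = over that limit in just one replicate run; inactive = at or under that limit in both runs.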

Sequence of Receptor tyrosine-protein kinase erbB-2 (Homo sapiens) (P04626 whole entry, looked up): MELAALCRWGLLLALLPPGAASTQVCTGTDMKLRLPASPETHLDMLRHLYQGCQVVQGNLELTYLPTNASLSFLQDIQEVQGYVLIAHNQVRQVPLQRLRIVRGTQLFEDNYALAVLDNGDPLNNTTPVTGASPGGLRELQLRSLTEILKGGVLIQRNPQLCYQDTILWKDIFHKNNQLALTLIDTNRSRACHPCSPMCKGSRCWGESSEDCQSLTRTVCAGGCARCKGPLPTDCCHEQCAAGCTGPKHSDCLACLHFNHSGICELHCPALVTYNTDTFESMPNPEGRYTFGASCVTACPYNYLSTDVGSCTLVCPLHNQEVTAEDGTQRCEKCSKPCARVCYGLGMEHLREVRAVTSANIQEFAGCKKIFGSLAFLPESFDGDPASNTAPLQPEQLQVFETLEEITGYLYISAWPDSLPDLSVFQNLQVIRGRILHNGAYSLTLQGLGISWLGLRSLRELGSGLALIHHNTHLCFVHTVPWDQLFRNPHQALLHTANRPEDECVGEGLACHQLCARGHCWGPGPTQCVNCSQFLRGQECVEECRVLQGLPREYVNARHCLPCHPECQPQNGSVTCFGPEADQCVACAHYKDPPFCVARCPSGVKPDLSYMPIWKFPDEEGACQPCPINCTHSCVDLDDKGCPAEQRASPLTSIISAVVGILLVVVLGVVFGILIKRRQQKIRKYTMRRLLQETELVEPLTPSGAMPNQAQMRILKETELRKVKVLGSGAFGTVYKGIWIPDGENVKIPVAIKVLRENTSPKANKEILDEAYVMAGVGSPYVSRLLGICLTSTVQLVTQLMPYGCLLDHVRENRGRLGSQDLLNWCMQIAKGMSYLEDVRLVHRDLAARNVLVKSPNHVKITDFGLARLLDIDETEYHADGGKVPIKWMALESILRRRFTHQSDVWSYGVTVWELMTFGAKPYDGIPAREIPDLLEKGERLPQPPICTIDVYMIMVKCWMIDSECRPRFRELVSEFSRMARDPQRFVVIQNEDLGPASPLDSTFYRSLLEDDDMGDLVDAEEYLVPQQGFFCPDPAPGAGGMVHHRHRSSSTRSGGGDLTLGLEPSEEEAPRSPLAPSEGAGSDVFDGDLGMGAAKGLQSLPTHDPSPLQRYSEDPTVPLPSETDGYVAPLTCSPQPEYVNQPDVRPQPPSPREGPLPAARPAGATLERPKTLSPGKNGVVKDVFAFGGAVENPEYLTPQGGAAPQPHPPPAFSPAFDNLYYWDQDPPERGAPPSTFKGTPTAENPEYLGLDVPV

In the case of `Cc1ccc(S(=O)(=O)NCCOC(=O)Nc2sc(=S)n(C)c2C)cc1`, the viability is 75.5% in [1]; 75.5% (inactive) in assay [3]; 90% (inactive) in assay [4]; 101% (inactive) in assay [5]; 94.1% in assay [6] (setting [16]); 101% in assay [6] (setting [17]). For the same compound, the viability is 115% (inactive) in assay [12] and 88.2% (inactive) in [13]. Besides, in assay [2], the Her2 level is 96.5% (inactive). Further, the differential viability (reversal) in assay [6] (H69AR cells + 2 uM doxorubicin) is 7.26% (inactive). Besides, the figures for the inhibition in assay [7], in assay [8] and in assay [14] were -2.84% (inactive), 14.9% (inactive) and 1.25% (inactive), respectively. In addition, the values for the growth inhibition in assay [9] and in assay [10] were 6.39% (inactive) and 23.1% (inactive), respectively. Moreover, the viability increase in assay [11] was -3.78% (inactive). Also, the RAM network inhibition in assay [15] was 1.73% (inactive).

Consider `CCN1CCN(C(c2cccs2)C(C)NC(=O)c2ccccc2)CC1` (stereo not given), for which the viability in assay [1] was 92%; in assay [3] it was 92% (inactive); in assay [4], 104% (inactive); in assay [5], 87.3% (inactive); in [6] (setting [16]), 81.3%; in assay [6] (setting [17]), 87.3%. For the same compound, the results for the viability in assay [12] and in assay [13] were 101% (inactive) and 105% (inactive), respectively. The Her2 level in assay [2] is 88% (inactive). Besides, in assay [6] (H69AR cells + 2 uM doxorubicin), the differential viability (reversal) is 6.01% (inactive). Further, the results for the inhibition in [7], in assay [8] and in [14] were -0.26% (inactive), 4% (inactive) and -0.445% (inactive), respectively. The growth inhibition in assay [9] is -5.51% (inactive); in assay [10] it was 1.4% (inactive). In assay [11], the viability increase is -0.71% (inactive). Moreover, in assay [15], the RAM network inhibition was 5.79% (inactive).

Regarding `Cc1nnc(SCC(=O)NCc2ccccc2)s1`, the viability in assay [1] was 97.5%; in [3], 97.5% (inactive); in assay [4] it was 81.2% (inactive); in assay [5], 101% (inactive); in assay [6] (setting [16]), 99.3%; in [6] (setting [17]), 101%. In addition, the values for the viability in assay [12] and in [13] were 101% (inactive) and 102% (inactive), respectively. Also, the Her2 level in assay [2] was 110% (inactive). In [6] (H69AR cells + 2 uM doxorubicin), the differential viability (reversal) was 1.61% (inactive). The inhibition is -1.43% (inactive) in [7], -2% (inactive) in assay [8] and 0.99% (inactive) in assay [14]. For the same compound, the growth inhibition in [9] and in assay [10] was -11.3% (inactive) in each case. For the same compound, the viability increase in assay [11] is -1.46% (inactive). In addition, the RAM network inhibition in assay [15] was 4.69% (inactive).

As for `COC1CCCCC1Nc1cccc(SC)c1` (stereo not given), the viability is 100% in assay [1]; 100% (inactive) in assay [3]; 104% (inactive) in [4]; 88.3% (inactive) in assay [5]; 77.7% in assay [6] (setting [16]); 88.3% in assay [6] (setting [17]). Further, the viability in assay [12] was 80.6% (inactive); in [13], 75.1% (inactive). Also, in [2], the Her2 level was 112% (inactive). Further, the differential viability (reversal) in assay [6] (H69AR cells + 2 uM doxorubicin) was 10.6% (inactive). Also, the inhibition in [7] was -3.25% (inactive); in assay [8] it was -3% (inactive); in assay [14], 1.83% (inactive). Moreover, the growth inhibition in assay [9] was -1.82% (inactive); in assay [10], -18.4% (inactive). The viability increase in [11] is -3.29% (inactive). In assay [15], the RAM network inhibition was 7.2% (inactive).

Turning to `CC1CCCC(N2CCN(C(=O)c3ccc(F)cc3)CC2)C1` (stereo not given), the viability is 95% in assay [1]; 95% (inactive) in assay [3]; 75.4% (inactive) in assay [4]; 91.3% (inactive) in assay [5]; 89.6% in assay [6] (setting [16]); 91.3% in [6] (setting [17]). Also, the viability in assay [12] was 101% (inactive); in [13], 98.5% (inactive). Besides, the Her2 level in assay [2] was 109% (inactive). In addition, in [6] (H69AR cells + 2 uM doxorubicin), the differential viability (reversal) was 1.66% (inactive). Further, the inhibition in assay [7] was 1.2% (inactive); in assay [8] it was 3.5% (inactive); in assay [14], 0.22% (inactive). Moreover, the growth inhibition in assay [9] was -0.99% (inactive); in assay [10], -4.36% (inactive). Further, the viability increase in assay [11] is -0.74% (inactive). The RAM network inhibition in assay [15] is -0.84% (inactive).

Broadly, the viability is a read-out of living cells in per cent, often relative to untreated cells. The term inhibition denotes the drop in the measured response relative to a control, in per cent.

The values above are taken from PubChem BioAssay.
